Laboratory results from PubChem BioAssay (NCATS).
The source made the active and inactive calls. The call rests on the fitted dose curve; in most records, active means well fitted activation curve with a large enough effect; inconclusive means small, poorly fitted or top-dose-only effect; inactive means flat fitted curve, though single readings scatter.

Experiment: Cellular Toxicity (caspase-3) SK-N-SH (AID 661)
Conditions: SK-N-SH caspase-3 activation, qHTS, DMSO as zero, staurosporine as full; series mostly up to 91.7 µM
Description: NIH Chemical Genomics Center [NCGC]
NIH Molecular Libraries Screening Centers Network [MLSCN]
National Institutes of Environmental Health Sciences [NIEHS]
National Toxicology Program [NTP]
We have developed a 1536-well cell-based assay for quantitative high throughput screening (qHTS) against a number of cell lines to determine in vitro caspase 3/7 activity of small molecules. This particular assay uses the SK-N-SH cell line which is derived from human neuroblastoma.
NCGC Assay Protocol Summary:
The Caspase-Glo 3/7 assay (Promega) is a homogeneous method to measure caspase-3 and caspase-7 activities in cultured cells. The quantitation of caspase 3/7 activity is based on the cleavage of a peptide-aminoluciferin substrate. After caspase cleaves the substrate the free aminoluciferin is liberated and serves as the substrate of luciferase, which generates the light. The luminescent signal is proportional to amount of caspase 3/7 activity present.
Using the Caspase-Glo 3/7 assay, the amount of caspase 3/7 activity was measured in the SK-N-SH cell line with complete culture medium following compound treatment for 16 hours. The assay was performed in opaque white 1536-well plates. In the screen, tamoxifen and staurosporine were used as positive controls. Library compounds were measured for their ability to cause the activation of caspase 3/7 in the cell line, as reflected by an increase in luminescence signal, in a concentration-dependent manner. Data were normalized to the controls for basal activity (DMSO only) and 100% stimulation (10 uM staurosporine). AC50 values were determined from concentration-response data modeled with the standard Hill equation.
qHTS protocol for caspase 3/7 assay in SK-N-SH cells
[Step] [Parameter] [Value] [Description]
1. Reagent; 5 uL; 1500 SK-N-SH cells/well
2. Time; 5 hr; 37 °C incubation
4. Controls; 23 nL; Tamoxifen 0.23 uM to 100 uM & staurosporine 1.4 pM to 100 uM
5. Time; 16 hr; 37 °C incubation
6. Reagent; 5 uL; Caspase-Glo 3/7 reagent
7. Time; 1 hr; Room Temperature
8. Detection; Luminescence; Viewlux plate reader
Keywords: caspase 3/7, apoptosis, SK-N-SH cell line, luminescence, NTPHTS, NTPHTS_NCGC, NIEHS, EPA, DSSTox, MLSMR, MLSCN, NIH Roadmap, qHTS, NCGC

Question: Which outcome does the source give for `CC1=C2[C@H](/C=C(\C)C(=O)O)CC[C@@H](C)[C@H]2CC1` here?
Answer: inactive

Question: Which outcome does the source give for `COC(=O)CCCCC(=O)OC` here?
Answer: inactive

Question: For `Clc1cc(Cl)c(Cl)c(Cl)c1Cl`, which outcome is on record?
Answer: inactive

Question: For `CC12CCC(CC1=O)C2(C)C` (stereo not given), which outcome is on record?
Answer: inactive

Question: With `CN(C)CCCCCCN(C)C` as the compound, how does the outcome read?
Answer: inactive

Question: For `COC(=O)c1ccc(C)cc1`, which outcome is on record?
Answer: inactive

Question: For `O=C(O)CC(C(=O)O)C(CC(=O)O)C(=O)O` (stereo not given), which outcome is on record?
Answer: inactive

Question: With `O=C1CCc2ccccc2O1` as the compound, how does the outcome read?
Answer: inactive

Question: With `O=C(/C=C/c1ccc(O)c(O)c1)O[C@@H](C(=O)O)[C@@H](OC(=O)/C=C/c1ccc(O)c(O)c1)C(=O)O` as the compound, how does the outcome read?
Answer: inactive

Question: Which outcome does the source give for `Cc1ccc(N)c([N+](=O)[O-])c1` here?
Answer: inactive

Question: For `CCO[Si](CCCN)(OCC)OCC`, which outcome is on record?
Answer: inactive

Question: With `COc1ccc2nc(N)sc2c1` as the compound, how does the outcome read?
Answer: inactive

Question: With `CCCCOCCO` as the compound, how does the outcome read?
Answer: inactive

Question: With `O[C@@H]([C@H](O)[C@@H](O)CBr)[C@@H](O)CBr` as the compound, how does the outcome read?
Answer: inactive

Question: Which outcome does the source give for `COc1ccc(/C=C/c2cc(OC)cc(=O)o2)cc1` here?
Answer: inactive

Question: With `CC(C)=CCCC(C)CCO` (stereo not given) as the compound, how does the outcome read?
Answer: inactive

Question: With `O=C(O)c1ccc(O)cc1O` as the compound, how does the outcome read?
Answer: inactive

Question: With `CCC(C)c1ccccc1O` (stereo not given) as the compound, how does the outcome read?
Answer: inactive

Question: With `C[C@H](CCC(=O)O)[C@H]1CC[C@H]2[C@@H]3CC[C@@H]4C[C@H](O)CC[C@]4(C)[C@H]3CC[C@]12C` as the compound, how does the outcome read?
Answer: inactive

Question: With `ClCCCl` as the compound, how does the outcome read?
Answer: inactive

Question: With `CCCCCCCCCCCCCC(=O)O` as the compound, how does the outcome read?
Answer: inactive

Question: With `Cc1ccc([N+](=O)[O-])c(C)c1` as the compound, how does the outcome read?
Answer: inactive

Question: Which outcome does the source give for `C=Cc1ccccc1Cl` here?
Answer: inactive

Question: With `COCC(=O)O` as the compound, how does the outcome read?
Answer: inactive

Question: With `Clc1cc(Cl)c(Cl)cc1Cl` as the compound, how does the outcome read?
Answer: inactive

Question: Which outcome does the source give for `C=CC(=C)CCC=C(C)C` here?
Answer: inactive

Question: Which outcome does the source give for `CCO` here?
Answer: inactive

Question: Which outcome does the source give for `NC1=NC(S)C2N=CN=C2N1` (stereo not given) here?
Answer: inactive

Question: With `O=S(=O)(O)c1ccccc1` as the compound, how does the outcome read?
Answer: inactive

Question: With `c1ccc2scnc2c1` as the compound, how does the outcome read?
Answer: inactive

Question: With `COc1cc(/C=C/c2ccccc2)oc(=O)c1` as the compound, how does the outcome read?
Answer: inactive

Question: Which outcome does the source give for `CCC(O)OC(O)CC` (stereo not given) here?
Answer: inactive

Question: Which outcome does the source give for `C=CCOC(=O)c1ccccc1C(=O)OCC=C` here?
Answer: inactive

Question: For `S=C1NC=NC2N=CNC12` (stereo not given), which outcome is on record?
Answer: inactive

Question: For `O=[N+]([O-])c1cccc(Cl)c1Cl`, which outcome is on record?
Answer: inactive

Question: For `OCCNCCO`, which outcome is on record?
Answer: inactive

Question: Which outcome does the source give for `Cc1ccccc1C` here?
Answer: inactive

Question: For `c1ccc2c(c1)[nH]c1ccccc12`, which outcome is on record?
Answer: inactive

Question: For `CC1(C)CC(N=C=O)CC(C)(CN=C=O)C1` (stereo not given), which outcome is on record?
Answer: inactive

Question: For `CN(C)C=O`, which outcome is on record?
Answer: inactive
